NPR1 antag: human Npr1 receptor antagonism. AID 1347048. hit rate 1.6% among 76,000. HEK293 hNpr1 GloSensor cGMP, ANP-stimulated luminescence. Potency, µM (doses to about 46.3 µM), inactives show top-dose activity change, negative = inhibition, usual class: inhibitors; calls by dose curve; further: on the % scale 0 is the no-effect control and ±100 the full control effect; nearly all actives have a fitted effect of over 60% in size
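Compound pre-incubated 30 min at room temperature on GloSensor-loaded HEK293 cells stably carrying hNpr1 and the pGS-40F cGMP biosensor. Stimulation uses hNppA at 0.1 nM final; luminescence is taken at baseline and 20 min post-agonist.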
GPT2 inhibitor: GPT2 alanine aminotransferase inhibition; Q8TD30; Recombinant GPT2, coupled pyruvate oxidase/HRP Amplex Red fluorescence; hit rate 0.25% among 100,000; AID 1671188; Potency, µM (doses to about 57.7 µM), inactives show at the top dose activity change, negative = inhibition, most hits filed as inhibitors; further: on the % scale 0 is the no-effect control and ±100 the full control effect; nearly all actives have a fitted effect of over 60% in size
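GPT2 10ng/uL, a-KG 250uM, L-Ala 2mM, HEPES pH7.5 + 0.0001% Tween; 30 min RT. Then Amplex mix (PO/HRP/ThPP), 30 min RT dark, fluorescence. AOA 50uM used as positive control.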
3T3 cytotox: cytotoxic compounds in NIH 3T3 cells | NIH 3T3 viability, CellTiter-Glo ATP luminescence, 48-72 h | hit rate 4.3% among 94,000 | Potency, µM (series often up to 96.7 µM), without a hit: at the highest dose activity change, negative = cytotoxicity, most hits filed as inhibitors; further: on the % scale 0 is the no-effect control and ±100 the full control effect; nearly all actives have a fitted effect of over 55% in size
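First NIH 3T3 cells are plated at 400 cells/well; next compound is pinned in; then plates incubate 48 or 72 hr at 37 °C; finally CellTiter-Glo is added and luminescence read after 10 min.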
HEK293 tox: kills HEK 293 cells. hit rate 6.6% among 94,000. Potency, µM (titrated, usually from 115 µM), inactives show top-dose activity change, negative = cytotoxicity, hits mostly inhibitors. HEK 293 viability, ATP luminescence (CellTiter-Glo), 48-72 h; further: on the % scale 0 is the no-effect control and ±100 the full control effect; nearly all actives have a fitted effect of over 60% in size
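Cells seeded first (HEK 293, 250 cells/well), then compound added by pintool. Incubation ran 48 or 72 hr at 37 degree Celsius. CellTiter-Glo was added and luminescence imaged after 10 min at room temperature.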
FLuc inh: blocks purified firefly luciferase enzyme activity; P08659; purified P. pyralis luciferase, luminescence, biochemical; Potency, µM (doses to about 115 µM), actives largely listed as inhibitors; hit rate 2.5% among 76,000; AID 1347043; further: on the % scale 0 is the no-effect control and ±100 the full control effect; nearly all actives have a fitted effect of over 65% in size
Target sequence (P08659 whole entry, looked up): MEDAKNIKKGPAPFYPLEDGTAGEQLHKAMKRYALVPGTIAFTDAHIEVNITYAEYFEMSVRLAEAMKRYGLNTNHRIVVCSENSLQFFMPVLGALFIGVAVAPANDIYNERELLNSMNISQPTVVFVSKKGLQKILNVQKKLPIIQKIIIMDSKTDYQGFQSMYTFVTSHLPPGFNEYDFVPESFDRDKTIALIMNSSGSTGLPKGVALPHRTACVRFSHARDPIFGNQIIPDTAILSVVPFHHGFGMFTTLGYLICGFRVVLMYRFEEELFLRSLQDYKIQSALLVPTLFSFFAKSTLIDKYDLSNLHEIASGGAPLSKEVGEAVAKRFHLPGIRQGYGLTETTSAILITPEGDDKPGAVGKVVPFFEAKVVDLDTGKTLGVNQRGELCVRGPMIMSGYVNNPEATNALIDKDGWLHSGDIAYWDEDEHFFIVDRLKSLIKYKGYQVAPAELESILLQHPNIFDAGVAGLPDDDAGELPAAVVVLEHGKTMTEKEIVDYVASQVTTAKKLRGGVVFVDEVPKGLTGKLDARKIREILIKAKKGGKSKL
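Luminescence read by CCD imager after adding enzyme (10nM final) to wells holding compound, titrated in qHTS. Substrates 10uM each D-luciferin and ATP; buffer 50mM Tris acetate pH 7.5, 10mM Mg acetate, Tween-20, BSA.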
Npr1 antag conf: hNpr1 antagonism, confirmation assay; Potency, µM (series often up to 57.6 µM), for inactives: at the highest dose activity change, negative = inhibition, hits mostly inhibitors; AID 1347044; hit rate 76% among 1,400; HEK293 hNpr1 cGMP GloSensor luminescence, ANP-stimulated; shares compounds with NPR1 antag; calls by dose curve; further: nearly all actives have a fitted effect of over 70% in size
Npr2 selectivity: antagonizes human Npr2, subtype selectivity check. shares compounds with NPR1 antag. HEK293 hNpr2 GloSensor cGMP luminescence, CNP-stimulated. Potency, µM (doses to about 57.6 µM), for the others: top-dose activity change, negative = inhibition, most hits filed as inhibitors. hit rate 67% among 1,400. AID 1347046; calls by dose curve; further: nearly all actives have a fitted effect of over 70% in size
FLuc inh counter: counter-screen for Npr1 antagonists: firefly luciferase inhibitors; Potency, µM (titrated, usually from 57.6 µM), inactives show at the highest dose activity change, negative = inhibition, hits mostly inhibitors; AID 1347047; hit rate 0.7% among 1,400; purified FLuc enzyme, luminescence, Km substrate; shares compounds with NPR1 antag; further: series mostly up to about 58 µM; 0% is about no effect
GloSensor cGMP: reduces cGMP signal in GloSensor control cells; shares compounds with NPR1 antag; HEK293 GloSensor cGMP, SNP-stimulated, luminescence; Potency, µM (doses to about 57.6 µM), inactives show at the highest dose activity change, negative = inhibition, actives largely listed as inhibitors; hit rate 69% among 1,400; AID 1347051; calls by dose curve; further: on the % scale 0 is the no-effect control and ±100 the full control effect; nearly all actives have a fitted effect of over 70% in size
An asterisk follows results filed as active; i = inactive; ? = inconclusive; nt = no result given; [ ] = dose if it differs, or a comment. In the library only some 10% were active in any assay of this set; here they are far more common. Unless noted, the call rests on the fitted dose curve; in most records, active means well fitted curve in the direction sought with a large enough effect; inconclusive means small, poorly fitted or top-dose-only effect, or another doubt; inactive means no such curve, though single readings can be large; an effect the other way counts as inactive or inconclusive. Potency means the concentration at half of the fitted maximal effect.

SMILES | NPR1 antag | GPT2 inhibitor | 3T3 cytotox | HEK293 tox | FLuc inh | Npr1 antag conf | Npr2 selectivity | FLuc inh counter | GloSensor cGMP
Cc1ccsc1C(=O)N1CCC2(CC1)N=C(c1cccc(Br)c1)NO2 | 12.6µM* | -1.0% | ? | ? | i | 27.3µM* | ? | 3.3% | 27.3µM*
COc1ccc(CCC(=O)N2CCC(Cc3nc(-c4ccccc4)no3)CC2)cc1 | 10µM* | i | ? | 35.5µM* | i | 12.2µM* | 15.3µM* | 2.2% | 12.2µM*
Cn1ncc2c(C(=O)NCC3CCCCC3)cc(C(C)(C)C)nc21 | nt | -2.7%[88.5 µM] | -22.8%[138 µM] | -17.5%[172 µM] | nt | nt | nt | nt | nt
COC(=O)NC1CCN(C(=O)c2cccc(-c3ccc(OC)nn3)c2)CC1 | nt | nt | -14.1%[138 µM] | -9.5%[172 µM] | nt | nt | nt | nt | nt
COCC(=O)N1CC[C@H](c2nc3ccc(C)cc3[nH]2)C1 | 2.3%[70.6 µM] | ? | -5.3%[230 µM] | 3.1%[230 µM] | i | nt | nt | nt | nt
COc1ccc(C(=O)N2CCC3(CC2)N=C(c2cccc(Br)c2)NO3)cc1F | ? | i | ? | ? | i | ? | ? | 6.3% | 27.3µM*
CC(C)NC(=O)C1CCN(C(=O)c2ccc(-c3cncnc3)cc2)CC1 | nt | nt | ? | -0.3%[172 µM] | nt | nt | nt | nt | nt
Cc1ccc(NC(=O)c2ccc3c(c2)N(C)C2CCCCCN2C3=O)cc1 (stereo not given) | 3.3% | i | ? | ? | ? | nt | nt | nt | nt
O=C(CN1CCCc2nc(-c3ccncc3)ncc2C1=O)N1CCc2ccccc2C1 | 8.91µM* | -6.8% | ? | 35.5µM* | i | 12.2µM* | 15.3µM* | 2.4% | 15.3µM*
O=C(COc1ccc(Cl)cc1)N1CCC(Cc2nc(-c3ccccc3)no2)CC1 | 14.1µM* | i | ? | 39.8µM* | i | 12.2µM* | 13.7µM* | -2.4% | 12.2µM*
O=C(c1ccc(C(F)(F)F)cc1)N1CCC2(CC1)C(=NC1CCCCC1)NC(=O)N2c1cccnc1 | nt | -5.6% | ? | i | nt | nt | nt | nt | nt
O=C(c1ccc(Cl)nc1)N1CCC2(C1)C(=O)N(CCc1ccccc1)c1ccccc12 (stereo not given) | 6.0% | -2.4% | ? | ? | i | nt | nt | nt | nt
COc1ccc(Cc2nc3nccc(-c4ccc(F)cc4OC)n3n2)cc1 | -12.0% | -11.5% | ? | ? | i | nt | nt | nt | nt
COc1cccc(-c2noc(CC3CCN(C(=O)COc4cccc(C)c4)CC3)n2)c1 | 20µM* | 0.4% | ? | ? | i | ? | 30.6µM* | 1.7% | 38.5µM*
O=C(NCc1ccc2c(c1)OCO2)c1csc(N2CCN(c3ccc(F)cc3)CC2)n1 | 10µM* | 1.3% | ? | 28.2µM* | i | 8.62µM* | 10.9µM* | -0.8% | 9.68µM*
COc1ccc(OCC(=O)N2CCC(Cc3nc(-c4ccc(F)cc4)no3)CC2)cc1 | 5.62µM* | i | ? | ? | i | 4.32µM* | 6.11µM* | 1.9% | 3.85µM*
Cn1cnnc1CC1CCCN(C(=O)Nc2ccccc2)C1 (stereo not given) | -1.4% | i | -9.7% | -16.7% | i | nt | nt | nt | nt
COc1ccc(-c2noc(CC3CCN(C(=O)C4(c5ccc(OC)cc5)CC4)CC3)n2)cc1 | 1.41µM* | i | ? | ? | i | 2.73µM* | 3.43µM* | 3.6% | 3.06µM*
c1ccc([C@@H]2C[C@@H]3C[C@H](N4CCNCC4)C[C@@H]3CO2)cc1 | nt | nt | -29.7% | ? | nt | nt | nt | nt | nt
